Reference: PubChem BioAssay (EPA / NIEHS)
Active and inactive are the calls of the source. How the source made its calls: active means hit-call score of the fitted dose curve at least 0.9, where 1 is the maximum; inactive means score below 0.9.

Tests used:
[1] = APR_HepG2_NuclearSize_72hr: Apredica 72-hour HepG2 Assay for Nuclear Size (AID 2282925); details: high-content imaging, actives raise or lower the signal
Outline: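 Compounds (0.39–200 uM, final DMSO 0.5%) were applied to HepG2 for 72 hr. Cells were then formaldehyde-fixed, permeabilized and labelled with Hoechst 33342. Nuclear diameter was quantified from six images per well.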

[2] = ATG_CRE_CIS: Attagene CIS-FACTORIAL HepG2 Assay for human cAMP Responsive Element (CRE) binding protein 3 (AID 2282926); details: HepG2 CRE cis-reporter, Attagene multiplexed mRNA; actives raise or lower the signal
Outline: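 Liver-derived HepG2, transfected with a CRE-containing reporter panel, exposed 24 h; transcript levels sized and quantified by capillary electrophoresis of labelled amplicons; signal changes either way referenced to vehicle.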

[3] = molecular target: CCAAT/enhancer-binding protein beta (Homo sapiens) (UniProt P17676); test: ATG_C_EBP_CIS: Attagene CIS-FACTORIAL HepG2 Assay for human CCAAT/Enhancer Binding Protein (C/EBP) beta (AID 2282927); details: HepG2 Attagene cis-factorial transcription factor reporter; actives raise or lower the signal
CCAAT/enhancer-binding protein beta (Homo sapiens), sequence (P17676 whole entry, looked up, the tested form may be a part): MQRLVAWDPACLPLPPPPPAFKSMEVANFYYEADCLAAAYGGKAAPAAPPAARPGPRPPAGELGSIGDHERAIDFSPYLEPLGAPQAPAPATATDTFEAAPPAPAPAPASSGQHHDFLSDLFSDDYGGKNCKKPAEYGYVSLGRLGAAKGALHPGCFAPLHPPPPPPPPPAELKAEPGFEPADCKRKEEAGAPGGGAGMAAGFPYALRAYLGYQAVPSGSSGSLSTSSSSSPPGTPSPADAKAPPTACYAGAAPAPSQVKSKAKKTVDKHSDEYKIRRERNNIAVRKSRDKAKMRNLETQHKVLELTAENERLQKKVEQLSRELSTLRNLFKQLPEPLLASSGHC
Outline: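 Chemical-treated HepG2 cells (24 h) bearing cis-regulated reporter constructs were processed for total RNA, then reverse transcription, PCR amplification, fluorescent primer extension and fragment analysis; gain- and loss-of-signal were fitted against DMSO.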

[4] = ATG_CMV_CIS: Attagene CIS-FACTORIAL HepG2 Assay for human CMV (Internal Marker) (AID 2282928); details: HepG2 CMV promoter reporter, transcription factor profiling; actives raise or lower the signal;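 further: endpoint acts as a background internal control marker rather than a target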
Outline: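 Reporter transcripts from transfected HepG2 cells are isolated after 24 h of chemical dosing, reverse-transcribed and amplified. Fragments labeled with 6-FAM are cut with HpaI and quantified by capillary electrophoresis; DMSO defines baseline.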

[5] = ATG_DR4_LXR_CIS: Attagene CIS-FACTORIAL HepG2 Assay for human Liver X Receptor (LXR), DR4 submotif (AID 2282929); details: HepG2 Attagene DR4 cis-reporter, mRNA transcription; actives raise or lower the signal
Outline: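 Measures endogenous transcription factor activity via a DR4-driven reporter transcript in human HepG2 cells. Compounds incubated 24 h; mRNA quantified by RT-PCR and capillary electrophoresis, analysed as gain or loss of signal versus DMSO.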

[6] = molecular target: Aryl hydrocarbon receptor (Homo sapiens) (UniProt P35869); test: ATG_Ahr_CIS: Attagene CIS-FACTORIAL HepG2 Assay for human Aryl Hydrocarbon Receptor (Ahr) (AID 2282930); details: HepG2 AhR cis-factorial reporter transcription; actives raise or lower the signal
Aryl hydrocarbon receptor (Homo sapiens), sequence (P35869 whole entry, looked up): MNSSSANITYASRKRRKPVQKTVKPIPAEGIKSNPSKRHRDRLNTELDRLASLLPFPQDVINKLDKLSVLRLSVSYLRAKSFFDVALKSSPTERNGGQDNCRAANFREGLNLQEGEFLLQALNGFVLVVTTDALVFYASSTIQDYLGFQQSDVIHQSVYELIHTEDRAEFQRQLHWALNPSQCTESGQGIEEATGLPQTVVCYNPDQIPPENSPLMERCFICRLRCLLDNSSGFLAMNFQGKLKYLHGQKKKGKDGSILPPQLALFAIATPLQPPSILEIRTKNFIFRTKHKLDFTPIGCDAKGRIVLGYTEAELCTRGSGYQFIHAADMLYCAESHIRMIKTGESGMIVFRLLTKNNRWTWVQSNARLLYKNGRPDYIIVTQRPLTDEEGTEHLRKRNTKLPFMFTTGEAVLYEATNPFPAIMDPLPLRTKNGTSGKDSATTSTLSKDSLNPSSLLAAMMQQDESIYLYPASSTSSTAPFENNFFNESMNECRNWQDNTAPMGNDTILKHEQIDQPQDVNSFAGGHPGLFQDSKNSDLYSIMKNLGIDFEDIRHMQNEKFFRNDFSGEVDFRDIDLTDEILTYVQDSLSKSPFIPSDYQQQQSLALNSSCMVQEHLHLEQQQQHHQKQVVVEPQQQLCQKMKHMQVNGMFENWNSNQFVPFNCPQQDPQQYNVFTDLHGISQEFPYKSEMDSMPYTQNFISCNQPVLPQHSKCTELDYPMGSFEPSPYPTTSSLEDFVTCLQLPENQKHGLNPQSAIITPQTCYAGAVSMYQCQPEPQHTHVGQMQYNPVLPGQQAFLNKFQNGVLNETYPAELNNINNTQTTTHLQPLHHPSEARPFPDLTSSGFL
Outline: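 Following 24 h of chemical dosing, transfected HepG2 liver cells with cis-driven reporter units were lysed for RNA; reporter mRNA was quantified via RT-PCR and capillary electrophoresis, and responses fitted bidirectionally from DMSO.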

[7] = ATG_AP_1_CIS: Attagene CIS-FACTORIAL HepG2 Assay for human Activator Protein 1 (AP-1) (AID 2282931); details: HepG2 Attagene cis-factorial AP-1 reporter mRNA; actives raise or lower the signal
Outline: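 Bidirectional concentration-response fitting against DMSO controls. Underlying signal: reporter mRNA from cis-promoter constructs in transiently transfected HepG2, measured after 24 h by RT-PCR and capillary electrophoresis.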

[8] = ATG_AP_2_CIS: Attagene CIS-FACTORIAL HepG2 Assay for human Activator Protein 2 (AP-2) (AID 2282932); details: HepG2 AP-2 cis-reporter, Attagene transcription factor profiling; actives raise or lower the signal
Outline: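 Cells (HepG2) transfected with promoter-driven reporter constructs, treated 24 h. Total RNA reverse-transcribed, reporter cDNA PCR-amplified, FAM-labelled by primer extension, digested, resolved by capillary electrophoresis. Activity fitted both directions versus DMSO.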

[9] = ATG_BRE_CIS: Attagene CIS-FACTORIAL HepG2 Assay for human Bone Morphogenetic Protein (BMP) Response Element (BRE) (AID 2282933); details: HepG2 BMP response element reporter, Attagene transcription factor profiling; actives raise or lower the signal
Outline: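 Fluorescence-labelled reporter cDNA fragments, separated by capillary electrophoresis, gave the signal for this component of a 52-readout multiplex. HepG2 cells were transfected, exposed to chemicals for 24 h, and compared with DMSO using bidirectional fitting.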

[10] = molecular target: Retinoic acid receptor alpha (Homo sapiens) (UniProt P10276); test: ATG_DR5_RAR_CIS: Attagene CIS-FACTORIAL HepG2 Assay for human Retinoic Acid Receptor Alpha (RARE), DR5 submotif (AID 2282934); details: HepG2 Attagene cis-factorial RARE DR5 reporter, mRNA; actives raise or lower the signal;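 on AC50: reporter responds to endogenous RAR alpha beta and gamma in HepG2 not RARA alone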
Retinoic acid receptor alpha (Homo sapiens), sequence (P10276 whole entry, looked up): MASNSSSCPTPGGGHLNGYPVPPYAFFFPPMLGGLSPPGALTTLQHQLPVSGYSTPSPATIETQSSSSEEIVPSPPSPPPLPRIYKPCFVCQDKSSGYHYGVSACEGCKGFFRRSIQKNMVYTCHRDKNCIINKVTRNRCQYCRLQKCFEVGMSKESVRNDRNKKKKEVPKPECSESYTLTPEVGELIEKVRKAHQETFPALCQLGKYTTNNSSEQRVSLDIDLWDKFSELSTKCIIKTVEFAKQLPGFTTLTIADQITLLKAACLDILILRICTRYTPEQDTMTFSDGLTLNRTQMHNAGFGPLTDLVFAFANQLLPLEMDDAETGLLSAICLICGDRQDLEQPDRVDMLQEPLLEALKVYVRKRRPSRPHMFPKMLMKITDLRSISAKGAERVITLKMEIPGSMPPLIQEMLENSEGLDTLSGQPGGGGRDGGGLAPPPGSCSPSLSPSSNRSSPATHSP
Outline: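 Transfected HepG2 reporter cells are exposed to chemicals for 24 h. Then RNA is extracted and the DR5 element reporter transcript is measured by RT-PCR and capillary electrophoresis, with bidirectional curve fitting relative to DMSO.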

COP(=S)(OC)Oc1ccc([N+](=O)[O-])cc1
outcome [1]: inactive | outcome [2]: inactive | outcome [3]: inactive | outcome [4]: inactive | outcome [5]: inactive | outcome [6]: inactive | outcome [7]: inactive | outcome [8]: inactive | outcome [9]: inactive | outcome [10]: inactive

CCc1ccc(C(=O)NN(C(=O)c2cc(C)cc(C)c2)C(C)(C)C)cc1
outcome [1]: inactive | outcome [2]: inactive | outcome [3]: inactive | outcome [4]: inactive | AC50 [5]: 50 µM (active) | outcome [6]: inactive | outcome [7]: inactive | outcome [8]: inactive | outcome [9]: inactive | outcome [10]: inactive

CCC(C)(C)C(=O)OC1=C(c2ccc(Cl)cc2Cl)C(=O)OC12CCCCC2
outcome [1]: inactive | outcome [2]: inactive | outcome [3]: inactive | outcome [4]: inactive | outcome [5]: inactive | outcome [6]: inactive | outcome [7]: inactive | outcome [8]: inactive | outcome [10]: inactive

Cc1cc(C)nc(NC(=O)NS(=O)(=O)c2ccccc2C(=O)OC2COC2)n1
outcome [1]: inactive | outcome [2]: inactive | outcome [3]: inactive | outcome [4]: inactive | outcome [5]: inactive | outcome [6]: inactive | outcome [7]: inactive | outcome [8]: inactive | outcome [10]: inactive

CCS(=O)(=O)c1cccnc1S(=O)(=O)NC(=O)Nc1nc(OC)cc(OC)n1
outcome [1]: inactive | outcome [2]: inactive | outcome [3]: inactive | outcome [4]: inactive | outcome [5]: inactive | outcome [6]: inactive | outcome [7]: inactive | outcome [8]: inactive | outcome [10]: inactive

O=C(O)CCCOc1ccc(Cl)cc1Cl
outcome [1]: inactive | outcome [2]: inactive | outcome [3]: inactive | outcome [4]: inactive | outcome [5]: inactive | outcome [6]: inactive | outcome [7]: inactive | outcome [8]: inactive | outcome [10]: inactive

CCOc1nc(NC)nc(NC(=O)NS(=O)(=O)c2ccccc2C(=O)OC)n1
outcome [1]: inactive | outcome [2]: inactive | outcome [3]: inactive | outcome [4]: inactive | outcome [5]: inactive | outcome [6]: inactive | outcome [7]: inactive | outcome [8]: inactive | outcome [10]: inactive

COP(=S)(OC)Oc1ccc(SC)c(C)c1
outcome [1]: inactive | outcome [2]: inactive | outcome [3]: inactive | outcome [4]: inactive | AC50 [5]: 29.2 µM (active) | AC50 [6]: 10.6 µM (active) | outcome [7]: inactive | outcome [8]: inactive | outcome [10]: inactive

COC(=O)c1ccccc1CS(=O)(=O)NC(=O)Nc1nc(OC)cc(OC)n1
outcome [1]: inactive | outcome [2]: inactive | outcome [3]: inactive | outcome [4]: inactive | outcome [5]: inactive | outcome [6]: inactive | outcome [7]: inactive | outcome [8]: inactive | outcome [10]: inactive

CCC(C)Nc1c([N+](=O)[O-])cc(C(C)(C)C)cc1[N+](=O)[O-] (stereo not given)
outcome [1]: inactive | AC50 [2]: 7.44 µM (active) | outcome [3]: inactive | AC50 [4]: 24.1 µM (active) | AC50 [5]: 36.4 µM (active) | outcome [6]: inactive | AC50 [7]: 43.3 µM (active) | outcome [8]: inactive | AC50 [10]: 6.5 µM (active)

[2H]C1([2H])[n+]2ccccc2-c2cccc[n+]2C1([2H])[2H]
outcome [1]: inactive | outcome [2]: inactive | outcome [3]: inactive | AC50 [4]: 13.5 µM (active) | AC50 [5]: 79.9 µM (active) | outcome [6]: inactive | AC50 [7]: 38.9 µM (active) | outcome [8]: inactive | outcome [10]: inactive

O=C1c2ccccc2C(=O)N1SC(Cl)(Cl)Cl
outcome [1]: inactive | outcome [2]: inactive | outcome [3]: inactive | outcome [4]: inactive | outcome [5]: inactive | outcome [6]: inactive | outcome [7]: inactive | outcome [8]: inactive | outcome [10]: inactive

CCC(C)(NC(=O)c1cc(Cl)c(C)c(Cl)c1)C(=O)CCl (stereo not given)
outcome [1]: inactive | outcome [2]: inactive | outcome [3]: inactive | outcome [4]: inactive | outcome [5]: inactive | outcome [6]: inactive | outcome [7]: inactive | outcome [8]: inactive | outcome [10]: inactive

N#CN
outcome [1]: inactive | outcome [2]: inactive | outcome [3]: inactive | outcome [4]: inactive | outcome [5]: inactive | outcome [6]: inactive | outcome [7]: inactive | outcome [8]: inactive | outcome [10]: inactive

COC(=O)c1ccccc1S(=O)(=O)NC(=O)N(C)c1nc(C)nc(OC)n1
outcome [1]: inactive | outcome [2]: inactive | outcome [3]: inactive | outcome [4]: inactive | outcome [5]: inactive | outcome [6]: inactive | outcome [7]: inactive | outcome [8]: inactive | outcome [10]: inactive

COc1cc(OC)nc(NC(=O)NS(=O)(=O)c2cc(NC=O)ccc2C(=O)N(C)C)n1
outcome [1]: inactive | outcome [2]: inactive | AC50 [3]: 13.3 µM (active) | outcome [4]: inactive | outcome [5]: inactive | outcome [6]: inactive | outcome [7]: inactive | outcome [8]: inactive | outcome [10]: inactive

CC(C)N(C(=O)COc1nnc(C(F)(F)F)s1)c1ccc(F)cc1
outcome [1]: inactive | AC50 [2]: 31.9 µM (active) | outcome [3]: inactive | outcome [4]: inactive | outcome [5]: inactive | outcome [6]: inactive | AC50 [7]: 50 µM (active) | outcome [8]: inactive | outcome [10]: inactive

CNC(=O)Oc1ccccc1OC(C)C
outcome [1]: inactive | outcome [2]: inactive | outcome [3]: inactive | outcome [4]: inactive | outcome [5]: inactive | outcome [6]: inactive | outcome [7]: inactive | outcome [8]: inactive | outcome [10]: inactive

CC1(C)C(C=C(Cl)Cl)C1C(=O)OC(C#N)c1ccc(F)c(Oc2ccccc2)c1 (stereo not given)
outcome [1]: inactive | outcome [2]: inactive | outcome [3]: inactive | outcome [4]: inactive | AC50 [5]: 14.4 µM (active) | outcome [6]: inactive | outcome [7]: inactive | outcome [8]: inactive | AC50 [10]: 2.57 µM (active)

CN1CSC(=S)N(C)C1
outcome [1]: inactive | AC50 [2]: 50 µM (active) | outcome [3]: inactive | outcome [4]: inactive | outcome [5]: inactive | outcome [6]: inactive | outcome [7]: inactive | outcome [8]: inactive | outcome [10]: inactive

CNC(=O)Oc1cccc(N=CN(C)C)c1
outcome [1]: inactive | AC50 [2]: 50 µM (active) | AC50 [3]: 50 µM (active) | AC50 [4]: 50 µM (active) | outcome [5]: inactive | AC50 [6]: 93.9 µM (active) | AC50 [7]: 77.5 µM (active) | outcome [8]: inactive | outcome [10]: inactive

C[C@H]1[C@H](c2ccc(Cl)cc2)SC(=O)N1C(=O)NC1CCCCC1
outcome [1]: inactive | outcome [2]: inactive | outcome [3]: inactive | AC50 [4]: 13.8 µM (active) | AC50 [5]: 81.4 µM (active) | outcome [6]: inactive | AC50 [7]: 23.1 µM (active) | outcome [8]: inactive | outcome [10]: inactive

COc1nn(CSP(=S)(OC)OC)c(=O)s1
outcome [1]: inactive | outcome [2]: inactive | outcome [3]: inactive | outcome [4]: inactive | outcome [5]: inactive | outcome [6]: inactive | outcome [7]: inactive | outcome [8]: inactive | outcome [10]: inactive

O=C(O)COc1ccc(Cl)cc1Cl
outcome [1]: inactive | outcome [2]: inactive | outcome [3]: inactive | outcome [4]: inactive | outcome [5]: inactive | outcome [7]: inactive | outcome [8]: inactive

O=C(Nc1ccccc1)Nc1cnns1
outcome [1]: inactive | outcome [2]: inactive | outcome [3]: inactive | AC50 [4]: 50 µM (active) | AC50 [5]: 82.7 µM (active) | outcome [6]: inactive | AC50 [7]: 50 µM (active) | outcome [8]: inactive | outcome [10]: inactive

CC(C)(C)C(O)/C(=C\c1ccc(Cl)cc1Cl)n1cncn1 (stereo not given)
outcome [1]: inactive | outcome [2]: inactive | outcome [3]: inactive | outcome [4]: inactive | outcome [5]: inactive | outcome [6]: inactive | outcome [7]: inactive | outcome [8]: inactive | outcome [10]: inactive

CC(C)OC(=O)Nc1cccc(Cl)c1
outcome [1]: inactive | AC50 [2]: 15.3 µM (active) | AC50 [3]: 22.5 µM (active) | AC50 [4]: 34.1 µM (active) | outcome [5]: inactive | outcome [6]: inactive | outcome [7]: inactive | outcome [8]: inactive | outcome [10]: inactive

O=[N+]([O-])/N=C1\NCCN1Cc1ccc(Cl)nc1
outcome [1]: inactive | outcome [2]: inactive | outcome [3]: inactive | outcome [4]: inactive | outcome [5]: inactive | outcome [7]: inactive | outcome [8]: inactive | outcome [10]: inactive

O=S1OCC2C(CO1)C1(Cl)C(Cl)=C(Cl)C2(Cl)C1(Cl)Cl (stereo not given)
outcome [1]: inactive | outcome [2]: inactive | outcome [3]: inactive | outcome [4]: inactive | outcome [5]: inactive | outcome [6]: inactive | outcome [7]: inactive | outcome [8]: inactive | outcome [10]: inactive
